# Assay results reported in PubChem BioAssay (NCI).
# Compounds without any hit were thinned out: in the full panel of roughly 79,000, 15% have a hit. Values without a mark were called inactive. The source made the active and inactive calls. No stated cut-off is given here; in the data, active means growth inhibition above about 70%; inactive means the rest.
# Legend:
# [1] = NCI Yeast Anticancer Drug Screen. Data for the rad52 strain (AID 147);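 further: 0% = growth of vehicle-treated control cultures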; details: S. cerevisiae rad52 mutant growth inhibition, active compounds read high
# In short: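 Genetically altered yeast (DNA damage repair defect) treated with compound; inhibition calculated relative to vehicle.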
# [2] = NCI Yeast Anticancer Drug Screen. Data for the wt1 strain (AID 149);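 further: 0% = growth of vehicle-treated wt1 cultures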; details: S. cerevisiae wt1 strain (SPY 50644) growth inhibition, active compounds read high
# In short: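 The wt1 strain was treated with compounds, and growth was compared with vehicle-treated cultures to give inhibition.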
# [3] = NCI Yeast Anticancer Drug Screen. Data for the rad50EPP+ strain (AID 151);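 further: 0% = growth of vehicle-treated control cultures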; details: S. cerevisiae rad50 mutant strain, active compounds read high
# In short: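 Strain rad50EPP+; compound exposure; % growth inhibition vs vehicle.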
# [4] = NCI Yeast Anticancer Drug Screen. Data for the mgt1 strain (AID 153); details: S. cerevisiae mgt1 mutant growth inhibition, active compounds read high
# In short: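 Read-out: yeast growth inhibition vs vehicle control. Strain mgt1, drawn from a panel altered in DNA damage repair or cell cycle control.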
# [5] = NCI Yeast Anticancer Drug Screen. Data for the rad50 strain (AID 155);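 further: 0% = growth of vehicle-only cultures of the same strain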; details: S. cerevisiae rad50 strain growth inhibition, active compounds read high
# In short: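 Cells are treated with compound, grown, and their growth is then scored against vehicle-only cultures of the same repair-deficient yeast strain.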
# [6] = NCI Yeast Anticancer Drug Screen. Data for the mec2-1 strain (AID 157); details: S. cerevisiae mec2-1 strain, active compounds read high
# In short: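 Cells of the genetically defined mec2-1 yeast strain are incubated with test compound. Inhibition of growth is calculated against vehicle-treated controls.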
# [7] = NCI Yeast Anticancer Drug Screen. Data for the rad14 strain (AID 159);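 further: 0% = growth of vehicle-treated control cultures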; details: S. cerevisiae rad14 strain growth inhibition, active compounds read high
# In short: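 Readout: yeast growth inhibition, referenced to vehicle-only cultures. Strain bears a defined alteration in DNA damage repair.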
# [8] = NCI Yeast Anticancer Drug Screen. Data for the sgs1 mgt1 strain (AID 161);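 further: 0% = growth of cultures given vehicle only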; details: S. cerevisiae sgs1 mgt1 strain, active compounds read high
# In short: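 Read-out: growth inhibition vs vehicle controls. Cells: mutant yeast strain deficient in DNA damage repair.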
# [9] = NCI Yeast Anticancer Drug Screen. Data for the CLN2oe strain (AID 163);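 further: 0% = growth of vehicle-only control cultures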; details: S. cerevisiae CLN2oe strain, active compounds read high
# In short: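 Strain altered in cell-cycle control, incubated with compound; growth compared to solvent-treated controls.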
# [10] = NCI Yeast Anticancer Drug Screen. Data for the cln2 rad14 strain (AID 165);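 further: 0% = growth equal to vehicle treated cultures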; details: S. cerevisiae cln2 rad14 strain, active compounds read high
# In short: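 The screen exposed genetically defined yeast (cln2 rad14) to test compounds and scored growth inhibition relative to vehicle-treated controls.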
# [11] = NCI Yeast Anticancer Drug Screen. Data for the bub3 strain (AID 167); details: S. cerevisiae bub3 mutant strain, active compounds read high
# In short: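 Part of a panel of yeast mutants defective in DNA damage repair or cell cycle regulation. Each strain is grown with compound, and inhibition is calculated relative to solvent-treated cultures.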
# [12] = NCI Yeast Anticancer Drug Screen. Data for the wt2 strain (AID 169);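 further: 0% = growth of vehicle-treated yeast cultures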; details: S. cerevisiae wt2 strain growth inhibition, active compounds read high
# In short: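 Steps: yeast strain treated with compound; growth recorded; inhibition calculated relative to cultures given vehicle alone.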
# [13] = NCI Yeast Anticancer Drug Screen. Data for the mlh1 strain (AID 171);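 further: 0% = growth of vehicle-treated control cultures of the same strain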; details: S. cerevisiae mlh1 strain growth inhibition, active compounds read high
# In short: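 Yeast screen: mutant strain plus compound, growth scored against vehicle control wells.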
# [14] = NCI Yeast Anticancer Drug Screen. Data for the sgs1 strain (AID 173);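 further: 0% = growth of vehicle-only control cultures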; details: S. cerevisiae sgs1 mutant, active compounds read high
# In short: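 Inhibition of yeast growth served as the measure. The mutant strain was treated with each compound, and growth was normalised to cultures receiving vehicle alone.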
# [15] = NCI Yeast Anticancer Drug Screen. Data for the mlh1 rad18 strain (AID 175); details: S. cerevisiae mlh1 rad18 strain growth inhibition, active compounds read high
# In short: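 Compound-treated yeast growth, normalised to vehicle controls. Strain bears defined DNA repair mutations.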
# [16] = NCI Yeast Anticancer Drug Screen. Data for the rad18 strain (AID 177); details: S. cerevisiae rad18 mutant growth inhibition, active compounds read high
# In short: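 Inhibition values reflect reduced yeast growth compared with vehicle-treated controls, using a strain engineered with a DNA damage repair defect.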
# [17] = at 5.0 µM (retest, dose inferred, filed as 0.5)
# [18] = at 50.0 µM (retest, dose inferred, filed as 5.0)
smiles,measurement,setting,value
CC(C)=CC(=O)O[C@@H]1CC(C)(C)CC2C3=CCC4[C@]56CC[C@](O)(OC5)C(C)(C)C6CC[C@@]4(C)C3(C)CC[C@]21C(=O)O (stereo partly specified),growth inhibition,[1]; at 1.2 µM,2%
same,growth inhibition,[1]; at 3.7 µM,37%
same,growth inhibition,[1]; at 11.0 µM,80% (active)
same,growth inhibition,[1]; at 33.0 µM,93% (active)
same,growth inhibition,[1]; at 100.0 µM,92% (active)
same,growth inhibition,[2]; at 1.2 µM,-23%
same,growth inhibition,[2]; at 3.7 µM,44%
same,growth inhibition,[2]; at 11.0 µM,85% (active)
same,growth inhibition,[2]; at 33.0 µM,93% (active)
same,growth inhibition,[2]; at 100.0 µM,92% (active)
same,growth inhibition,[3]; at 1.2 µM,-9%
same,growth inhibition,[3]; at 3.7 µM,-1%
same,growth inhibition,[3]; at 11.0 µM,7%
same,growth inhibition,[3]; at 33.0 µM,14%
same,growth inhibition,[3]; at 100.0 µM,6%
same,growth inhibition,[4]; at 1.2 µM,-15%
same,growth inhibition,[4]; at 3.7 µM,11%
same,growth inhibition,[4]; at 11.0 µM,57%
same,growth inhibition,[4]; at 33.0 µM,89% (active)
same,growth inhibition,[4]; at 100.0 µM,91% (active)
same,growth inhibition,[5]; at 1.2 µM,1%
same,growth inhibition,[5]; at 3.7 µM,36%
same,growth inhibition,[5]; [17],10%
same,growth inhibition,[5]; at 11.0 µM,75% (active)
same,growth inhibition,[5]; at 33.0 µM,94% (active)
same,growth inhibition,[5]; [18],88% (active)
same,growth inhibition,[5]; at 50.0 µM,82.3% (active)
same,growth inhibition,[5]; at 100.0 µM,90% (active)
same,growth inhibition,[6]; at 1.2 µM,-8%
same,growth inhibition,[6]; at 3.7 µM,31%
same,growth inhibition,[6]; [17],27%
same,growth inhibition,[6]; at 11.0 µM,69%
same,growth inhibition,[6]; at 33.0 µM,88% (active)
same,growth inhibition,[6]; [18],87% (active)
same,growth inhibition,[6]; at 50.0 µM,83.2% (active)
same,growth inhibition,[6]; at 100.0 µM,89% (active)
same,growth inhibition,[7]; at 1.2 µM,-15%
same,growth inhibition,[7]; at 3.7 µM,2%
same,growth inhibition,[7]; at 11.0 µM,44%
same,growth inhibition,[7]; at 33.0 µM,78% (active)
same,growth inhibition,[7]; at 100.0 µM,84% (active)
same,growth inhibition,[8]; [17],11%
same,growth inhibition,[8]; [18],89% (active)
same,growth inhibition,[8]; at 50.0 µM,85.2% (active)
same,growth inhibition,[9]; at 1.2 µM,-5%
same,growth inhibition,[9]; at 3.7 µM,54%
same,growth inhibition,[9]; at 11.0 µM,85% (active)
same,growth inhibition,[9]; at 33.0 µM,95% (active)
same,growth inhibition,[9]; at 100.0 µM,93% (active)
same,growth inhibition,[10]; [17],33%
same,growth inhibition,[10]; [18],92% (active)
same,growth inhibition,[10]; at 50.0 µM,79.3% (active)
same,growth inhibition,[11]; at 1.2 µM,-18%
same,growth inhibition,[11]; at 3.7 µM,27%
same,growth inhibition,[11]; [17],25%
same,growth inhibition,[11]; at 11.0 µM,81% (active)
same,growth inhibition,[11]; at 33.0 µM,92% (active)
same,growth inhibition,[11]; [18],91% (active)
same,growth inhibition,[11]; at 50.0 µM,81.3% (active)
same,growth inhibition,[11]; at 100.0 µM,92% (active)
same,growth inhibition,[12]; at 1.2 µM,-11%
same,growth inhibition,[12]; at 3.7 µM,18%
same,growth inhibition,[12]; at 11.0 µM,61%
same,growth inhibition,[12]; at 33.0 µM,91% (active)
same,growth inhibition,[12]; at 100.0 µM,94% (active)
same,growth inhibition,[13]; at 1.2 µM,-13%
same,growth inhibition,[13]; at 3.7 µM,21%
same,growth inhibition,[13]; at 11.0 µM,58%
same,growth inhibition,[13]; at 33.0 µM,87% (active)
same,growth inhibition,[13]; at 100.0 µM,90% (active)
same,growth inhibition,[14]; at 1.2 µM,-3%
same,growth inhibition,[14]; at 3.7 µM,46%
same,growth inhibition,[14]; at 11.0 µM,83% (active)
same,growth inhibition,[14]; at 33.0 µM,95% (active)
same,growth inhibition,[14]; at 100.0 µM,95% (active)
same,growth inhibition,[15]; [17],-11%
same,growth inhibition,[15]; [18],90% (active)
same,growth inhibition,[15]; at 50.0 µM,78% (active)
same,growth inhibition,[16]; at 1.2 µM,9%
same,growth inhibition,[16]; at 3.7 µM,42%
same,growth inhibition,[16]; at 11.0 µM,36%
same,growth inhibition,[16]; at 33.0 µM,95% (active)
same,growth inhibition,[16]; at 100.0 µM,94% (active)
COc1cc(CC2CC(c3ccc4c(c3)OCO4)OC2=O)cc(OC)c1OC (stereo unspecified),growth inhibition,[1]; at 1.2 µM,-1%
same,growth inhibition,[1]; at 3.7 µM,-1%
same,growth inhibition,[1]; at 11.0 µM,1%
same,growth inhibition,[1]; at 33.0 µM,3%
same,growth inhibition,[1]; at 100.0 µM,7%
same,growth inhibition,[2]; at 1.2 µM,-2%
same,growth inhibition,[2]; at 3.7 µM,-3%
same,growth inhibition,[2]; at 11.0 µM,-4%
same,growth inhibition,[2]; at 33.0 µM,-3%
same,growth inhibition,[2]; at 100.0 µM,0%
same,growth inhibition,[3]; at 1.2 µM,-2%
same,growth inhibition,[3]; at 3.7 µM,-1%
same,growth inhibition,[3]; at 11.0 µM,0%
same,growth inhibition,[3]; at 33.0 µM,3%
same,growth inhibition,[3]; at 100.0 µM,8%
same,growth inhibition,[4]; at 1.2 µM,-1%
same,growth inhibition,[4]; at 3.7 µM,1%
same,growth inhibition,[4]; at 11.0 µM,1%
same,growth inhibition,[4]; at 33.0 µM,1%
same,growth inhibition,[4]; at 100.0 µM,6%
same,growth inhibition,[5]; at 1.2 µM,0%
same,growth inhibition,[5]; at 3.7 µM,1%
same,growth inhibition,[5]; [17],-6%
same,growth inhibition,[5]; at 11.0 µM,3%
same,growth inhibition,[5]; at 33.0 µM,8%
same,growth inhibition,[5]; [18],12%
same,growth inhibition,[5]; at 50.0 µM,-10.2%
same,growth inhibition,[5]; at 100.0 µM,13%
same,growth inhibition,[6]; at 1.2 µM,0%
same,growth inhibition,[6]; at 3.7 µM,-2%
same,growth inhibition,[6]; [17],6%
same,growth inhibition,[6]; at 11.0 µM,2%
same,growth inhibition,[6]; at 33.0 µM,7%
same,growth inhibition,[6]; [18],11%
same,growth inhibition,[6]; at 50.0 µM,-13.4%
same,growth inhibition,[6]; at 100.0 µM,16%
same,growth inhibition,[7]; at 1.2 µM,-2%
same,growth inhibition,[7]; at 3.7 µM,-3%
same,growth inhibition,[7]; at 11.0 µM,-1%
same,growth inhibition,[7]; at 33.0 µM,4%
same,growth inhibition,[7]; at 100.0 µM,12%
same,growth inhibition,[8]; [17],2%
same,growth inhibition,[8]; [18],6%
same,growth inhibition,[8]; at 50.0 µM,-2.9%
same,growth inhibition,[9]; at 1.2 µM,2%
same,growth inhibition,[9]; at 3.7 µM,1%
same,growth inhibition,[9]; at 11.0 µM,5%
same,growth inhibition,[9]; at 33.0 µM,7%
same,growth inhibition,[9]; at 100.0 µM,15%
same,growth inhibition,[10]; [17],-1%
same,growth inhibition,[10]; [18],7%
same,growth inhibition,[10]; at 50.0 µM,1.35%
same,growth inhibition,[11]; at 1.2 µM,15%
same,growth inhibition,[11]; at 3.7 µM,28%
same,growth inhibition,[11]; [17],24%
same,growth inhibition,[11]; at 11.0 µM,43%
same,growth inhibition,[11]; at 33.0 µM,58%
same,growth inhibition,[11]; [18],54%
same,growth inhibition,[11]; at 50.0 µM,38.5%
same,growth inhibition,[11]; at 100.0 µM,82% (active)
same,growth inhibition,[12]; at 1.2 µM,-2%
same,growth inhibition,[12]; at 3.7 µM,-4%
same,growth inhibition,[12]; at 11.0 µM,-3%
same,growth inhibition,[12]; at 33.0 µM,-5%
same,growth inhibition,[12]; at 100.0 µM,0%
same,growth inhibition,[13]; at 1.2 µM,-4%
same,growth inhibition,[13]; at 3.7 µM,-3%
same,growth inhibition,[13]; at 11.0 µM,-1%
same,growth inhibition,[13]; at 33.0 µM,3%
same,growth inhibition,[13]; at 100.0 µM,11%
same,growth inhibition,[14]; at 1.2 µM,-2%
same,growth inhibition,[14]; at 3.7 µM,-2%
same,growth inhibition,[14]; at 11.0 µM,-2%
same,growth inhibition,[14]; at 33.0 µM,0%
same,growth inhibition,[14]; at 100.0 µM,9%
same,growth inhibition,[15]; [17],-2%
same,growth inhibition,[15]; [18],8%
same,growth inhibition,[15]; at 50.0 µM,18.2%
same,growth inhibition,[16]; at 1.2 µM,-4%
same,growth inhibition,[16]; at 3.7 µM,-3%
same,growth inhibition,[16]; at 11.0 µM,-1%
same,growth inhibition,[16]; at 33.0 µM,0%
same,growth inhibition,[16]; at 100.0 µM,10%
